The campaign covered roughly 320,000 compounds. About 1,300 (0.41%) were called active. Inconclusive results (about 3%) are left out. The rule behind the calls is not given here. These entries were drawn from the full list. Results with a measured potency or affinity are listed apart.

A short description of the test: growth inhibition of non-replicating M. tuberculosis (AID 488890).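 Note: plate controls were DMSO cells for no effect and high antibiotic wells for full effect.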 As to conditions: Mycobacterium tuberculosis non-replicating, at 25 µM, stronger effect = higher value.
Turning to `COc1cccc(CN(C)C(=O)Cc2c[nH]c3ccccc23)c1OC`, the inhibition came to 5.31%. The figure for `CCOC(=O)C1=C(COC(=O)c2ccc(C)s2)NC(=O)NC1C` (stereo not drawn) is 11.3%; for `CCS(=O)(=O)N1N=C(c2cccc(NS(C)(=O)=O)c2)CC1c1ccccc1` (stereo not drawn) it is 36.4%; for `Cc1nn(-c2nc3ccccc3[nH]2)c(=O)c2ccccc12` it is 34%.

In the case of `Cc1nn(-c2nc3ccccc3s2)c(N)c1-c1ccc(Cl)cc1`, the inhibition is -4.69%. Turning to `Cc1cc(C(=O)COC(=O)COc2ccc(C#N)cc2)c(C)n1C1CC1`, the inhibition came out at 47%. For `CCC(=O)c1ccc(OCC(=O)OCC(=O)c2cc(C)n(CC3CCCO3)c2C)cc1` (stereo not drawn), the inhibition amounted to 70.2%.

`CC(C)c1ccc(NC(=O)C2CCCN2S(=O)(=O)c2ccccc2F)cc1` (stereo not drawn): the inhibition is -6.6%. For the molecule `CC1=Nc2ccccc2/C1=C/c1c(O)[nH]c(=O)[nH]c1=O`, the inhibition amounted to 1.63%. The figure for `O=c1[nH]c(O)c(C=Nc2ccc(F)c(Cl)c2)c(=O)[nH]1` is 4.76%; for `O=C(Nc1cccc(Cl)c1)c1nc[nH]c1C(=O)NCc1ccccc1` it is 78.3%. With `Cc1cc(C(=O)N2CCC(Cc3ccccc3)CC2)c(C)o1`, the inhibition came out at 15.3%.

Consider `CCOCC(=O)N1CCC(Cc2ccccc2)CC1`, for which the inhibition was determined as 47.1%.

Consider `CCCNC(=O)N1CCC(Cc2ccccc2)CC1`, for which the inhibition was 67.7%.

Consider `O=C(c1cccs1)N1CCC(Cc2ccccc2)CC1`, for which the inhibition was 11.9%. As to `O=C(O)CCCC(=O)N1CCN(c2ncccn2)CC1`, the inhibition is -16.3%. The result for `COc1ccc(-n2cc(C(=O)c3cc4ccccc4oc3=O)c(C(C)=O)n2)cc1` reads 19.3%; that for `COc1ccc(CCNC(=O)c2cccc(S(=O)(=O)N3CCOCC3)c2)cc1OC`, 16%; that for `O=C(COC(=O)c1ccc[nH]c1=O)c1ccc(Cl)s1`, 21.8%. For `O=C(Cc1ccc(Cl)c(Cl)c1)OCC(=O)c1ccc[nH]1`, the inhibition worked out at 70.6%. Regarding `O=C(COC(=O)c1nc(Cl)ccc1Cl)c1ccc[nH]1`, the inhibition turned out to be 4.28%.

In the case of `O=C(Cc1ccc(Br)cc1)OCC(=O)c1ccc[nH]1`, the inhibition stood at 79.4%.

On to `CC(=O)N1c2ccc(S(=O)(=O)NCC3CCC(C(=O)NCc4ccccc4)CC3)cc2CC1C` (stereo not drawn), for which the inhibition amounted to 14.7%. The result for `COc1ccc(CC2C(=O)N(C)C(=O)N(C)C2=O)c(OC)c1` reads -3.03%; that for `O=C/C(=C\Nc1ccc(Cl)cn1)c1nc2cc(Cl)ccc2o1`, 58.2%; that for `COc1ccc(-c2cc3ccc(OCC(C)=O)cc3oc2=O)cc1`, 15.4%.

In the case of `CC(=O)COc1ccc2c(-c3cccc([N+](=O)[O-])c3)cc(=O)oc2c1`, the inhibition is -17.4%. The figure for `CC(Oc1ccc2cc(-c3ccccc3)c(=O)oc2c1)C(=O)NCC1CCC(C(=O)O)CC1` (stereo not drawn) is 4.91%; for `COc1ccc(-c2cc3ccc(OCC(N)=O)cc3oc2=O)cc1OC` it is 17.8%; for `COc1ccc(-c2cc(=O)oc3cc(OCC(=O)N(C)C)ccc23)cc1` it is -18.8%.

For `COc1ccc(-c2cc(=O)oc3cc(OCC(C)=O)ccc23)cc1`, the inhibition worked out at 36.8%. For `COc1ccc(-c2cc3ccc(OC(C)C(=O)O)cc3oc2=O)cc1` (stereo not drawn), the inhibition was -4.62%. The result for `COC(=O)C(C)Oc1ccc2c(-c3cccc([N+](=O)[O-])c3)cc(=O)oc2c1` (stereo not drawn) reads 67.4%.

Source of the values: PubChem BioAssay AID488890 (Southern Research Specialized Biocontainment Screening …, 2010).
